PubChem BioAssay (NCI)
This is part of a sample that, as a whole, favours compounds with a hit. Of some 83,000 tested, about 20% had one in any assay.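 96-well plates, one dose, 48 hours. Percent growth reported; active if below 10.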 Unmarked numbers belong to inactive results. Calls of active or inactive are those of the source.

What was measured:
Experiment in all cases: NCI-60 one-dose screen, 48 h (100 = growth as untreated, 0 = no growth, -100 = all killed)
Details in all cases: 10 µM unless noted
[1] = test system: NCI-H23 lung
[2] = test system: NCI-H226 lung
[3] = test system: NCI-H322M lung
[4] = test system: HOP-62 NSCLC
[5] = test system: NCI-H522 lung
[6] = test system: A549/ATCC NSCLC
[7] = test system: 786-0 renal
[8] = test system: COLO 205 colon
[9] = test system: DU-145 prostate
[10] = test system: K-562 leukemia
[11] = test system: MALME-3M melanoma
[12] = test system: MDA-MB-231 breast
[13] = test system: RXF 393 renal
[14] = test system: SF-268 CNS
[15] = test system: SF-539 CNS
[16] = test system: UACC-257 melanoma
[17] = test system: M14 melanoma
[18] = test system: HCT-15 colon
[19] = test system: SF-295 CNS
[20] = test system: NCI-H460 lung

| SMILES | growth [1] [%] | growth [2] [%] | growth [3] [%] | growth [4] [%] | growth [5] | growth [6] [%] | growth [7] [%] | growth [8] [%] | growth [9] | growth [10] | growth [11] [%] | growth [12] [%] | growth [13] | growth [14] [%] | growth [15] | growth [16] [%] | growth [17] | growth [18] [%] | growth [19] [%] | growth [20] [%] |
| --- | --- | --- | --- | --- | --- | --- | --- | --- | --- | --- | --- | --- | --- | --- | --- | --- | --- | --- | --- | --- |
| COc1ccc(-c2oc3cc(O)c(OC)c(O)c3c(=O)c2OC)cc1O | 16.1 | 73.5 | 46.7 | 43 | -30.3% (active) | 19.7 | 23.2 | 101 | -18.4% (active) | 8.02% (active) | 38.9 | 11.1 | 7.24% (active) | 13.6 | -16% (active) | 53.4 | -24.8% (active) | 17.3 |  |  |
| COc1ccc(C(=O)COc2cccc(/C=C3\Oc4ccc5ccccc5c4C3=O)c2)cc1 | 10.3 | 71.7 | 106 | 89.8 | -0.888% (active) |  | 100 | 77.3 |  | 81.4% | 17.2 | 79.3 |  | 83.7 | -50% (active) | 95.7 | 49.2% | 43.7 | 119 |  |
| COc1ccc2nccc(/C=C/c3ccnc4ccc(OC)cc34)c2c1 | 104 | 131 | 120 | 114 | 112% | 66.1 | 105 | 119 | 104% | 52.5% | 146 | 114 | 37.4% | 71.3 | 106% | 153 | 110% | 101 | 129 |  |
| c1csc([C@@H]2C[C@@H]3Cc4ccc5ccccc5c4N2O3)c1 | 95.5 | 108 | 91.2 |  | 87% | 90.8 | 98.2 | 120 | 113% | 93.2% | 86.4 | 89.1 | 104% | 108 | 90.5% | 98.7 | 99.7% | 93.7 | 109 | 109 |
| Cc1cc(N2CCOCC2)nc(N2CCOCC2)n1 | 94.6 | 110 | 92.2 | 82.2 | 78.6% | 98.1 | 92.7 | 118 | 117% | 112% | 107 | 114 | 118% | 100 | 97.5% | 105 | 105% | 102 | 113 |  |
| c1cnc2ccc3ncccc3c2c1 | 118 | 105 | 117 | 82.6 | 84.6% | 90.2 | 103 | 109 | 117% | 106% | 146 | 114 |  | 107 | 104% | 83.5 | 99.8% | 108 | 113 |  |
| O=C(CSc1nnc(Nc2ccccc2)s1)NCCc1ccc(F)cc1 | 131 | 85.1 | 115 | 103 | 91.5% | 124 | 95.6 | 115 | 105% | 107% | 97.4 | 91.5 | 113% | 109 | 96.4% |  | 103% |  | 102 |  |
| CCC(=O)Nc1ccccc1C#C/C=C\C#Cc1ccccc1C(F)(F)F | 57.3 | 52.5 | 37.4 | 54.5 | 68.2% | 64.2 | 50.5 | 59.4 | 40% | 43.4% | 54.4 | 55.6 | 42.8% | 67.8 | 55% |  | 40.5% | 56.3 | 28.8 |  |
| CCS(=O)(=O)OCCCl | 22.4 | 98.4 | 103 | 108 | 14.3% |  | 96.5 | 102 | 116% | 122% | 113 | 118 |  | 107 | 94.9% | 72.1 | 116% | 92.9 | 97.2 |  |
